According to PubChem BioAssay (NCI):
About 83,000 compounds went through this panel and 20% of them were active in at least one assay; those are over-represented in the sample as a whole.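 Percent growth is the endpoint: 0 to 100 indicates growth inhibition (40 means 60% inhibition), 0 means no net growth, and negative values indicate cell death.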 A number with no mark means an inactive call. The source made the active and inactive calls. Rule for the calls: active = growth percent below 10; inactive = the rest.

Experiments:
Assay in all cases: NCI-60 one-dose screen, 48 h (100 = growth as untreated, 0 = no growth, -100 = all killed)
Conditions in all cases: 10 µM unless noted
SR leukemia = tested on: SR leukemia
RPMI-8226 leukemia = tested on: RPMI-8226 leukemia
OVCAR-8 ovarian = tested on: OVCAR-8 ovarian
OVCAR-5 ovarian = tested on: OVCAR-5 ovarian
OVCAR-4 ovarian = tested on: OVCAR-4 ovarian
SK-OV-3 ovarian = tested on: SK-OV-3 ovarian
IGROV1 ovarian = tested on: IGROV1 ovarian
OVCAR-3 ovarian = tested on: OVCAR-3 ovarian
HS 578T breast = tested on: HS 578T breast
NCI/ADR-RES ovarian = tested on: NCI/ADR-RES ovarian
T-47D breast = tested on: T-47D breast
BT-549 breast = tested on: BT-549 breast
MDA-MB-435 melanoma = tested on: MDA-MB-435 melanoma
SW-620 colon = tested on: SW-620 colon
MCF7 breast = tested on: MCF7 breast
HCT-116 colon = tested on: HCT-116 colon
HCC-2998 colon = tested on: HCC-2998 colon
KM12 colon = tested on: KM12 colon

SMILES	growth (SR leukemia)	growth (RPMI-8226 leukemia)	growth (OVCAR-8 ovarian)	growth (OVCAR-5 ovarian)	growth (OVCAR-4 ovarian)	growth (SK-OV-3 ovarian)	growth (IGROV1 ovarian)	growth (OVCAR-3 ovarian)	growth (HS 578T breast) [%]	growth (NCI/ADR-RES ovarian)	growth (T-47D breast) [%]	growth (BT-549 breast) [%]	growth (MDA-MB-435 melanoma)	growth (SW-620 colon)	growth (MCF7 breast)	growth (HCT-116 colon)	growth (HCC-2998 colon)	growth (KM12 colon)
Nc1ccc2c(c1)Cc1cc(N)c(N)cc1-2	82.2%	101%	96.7%	107%	105%	93.7%	97.9%	112%	106	101%	84.4	104	104%	100%	73.3%	95.8%	110%	94.3%
O=C(O)c1ccc(OCc2ccccc2)cc1	99.8%	97.5%	97.9%	93.5%	102%	98.8%	91.1%	118%	96	104%	83.7	104	108%	107%	96.5%	93%	101%	–
COc1cc(N)c2ncccc2c1Cl	91.3%	83.9%	103%	90.2%	128%	105%	117%	118%	130	112%	101	87.5	111%	109%	104%	95.3%	106%	–
CC(=O)c1cccc(NS(=O)(=O)c2ccc(C)cc2)c1	36.6%	86.6%	90.1%	92.8%	79%	101%	62.8%	70.9%	86.9	50.5%	67.7	74.8	-21.4% (active)	43.3%	39.8%	60.2%	65.4%	–
COC1OC(COC(C)=O)C(OC(C)=O)C(OC(C)=O)C1OC(C)=O (configuration not stated)	95.5%	96.4%	97.9%	93%	86.5%	101%	118%	96%	101	95.2%	91.7	101	105%	109%	93%	87.4%	101%	106%
O=C(Nc1c(Cl)cc(Cl)cc1Cl)ON=C1CCCCC1	98.4%	105%	104%	96.4%	108%	114%	109%	105%	99.3	109%	98.6	113	107%	114%	102%	107%	117%	96.5%
CC(=O)NNC(=S)N/C=C/c1c(C)ccc([N+](=O)[O-])c1[N+](=O)[O-]	92.9%	103%	102%	99.3%	106%	105%	109%	103%	108	97.9%	110	99.9	100%	110%	96.2%	89.9%	107%	97.2%
COc1ccc(/C=N/NC(=O)COCC(=O)N/N=C/c2ccc(OC)cc2)cc1	96.7%	101%	104%	108%	90.5%	108%	110%	108%	114	112%	104	118	98.2%	108%	95.9%	111%	111%	107%
C/C(O)=C(/C=N/C(=S)Nc1ccccc1)C(=O)Nc1ccccc1C	91.7%	103%	96.3%	117%	83%	101%	105%	105%	94.8	103%	79.6	107	111%	106%	94.9%	109%	109%	100%
Cc1ccc(N)c(S(=O)(=O)O)c1	79%	90.2%	103%	89%	83.7%	103%	206%	106%	113	94.5%	101	104	117%	101%	98.9%	98.1%	95.7%	101%
CC(=O)c1cccc(O)c1	90.6%	105%	103%	96.4%	93.6%	104%	106%	115%	96.5	100%	103	113	107%	101%	94.3%	99.9%	110%	103%
CCN(CC)CCOC(=O)Nc1c(C(C)C)cccc1C(C)C	101%	105%	102%	104%	108%	95.7%	100%	114%	105	113%	103	117	102%	118%	101%	101%	114%	–
CCOP(=O)(OCC)/C(=C\N1C(=O)CC(=O)NC1=S)C(=O)OC	96.7%	101%	97.6%	98.7%	94.3%	104%	103%	114%	98.4	104%	95	116	102%	101%	94.7%	115%	85.7%	105%
O=C(O)CC1=CCCCC1	96.7%	96.6%	104%	98.5%	100%	117%	96.1%	101%	108	96.9%	109	96.1	101%	98.2%	96.7%	104%	94.3%	–
NC(=O)OCCO	94.5%	104%	104%	107%	109%	105%	108%	102%	99.2	105%	94.4	94.9	111%	106%	92.9%	90.6%	97.9%	98.7%
C#CCSc1nnnn1-c1ccccc1	86.9%	72.4%	80.9%	92%	92.6%	104%	92.8%	79.1%	102	86.7%	39.6	76.8	85.3%	53.2%	69.3%	71.6%	104%	–
ClCC(Cl)[C@@H]1CC2C=CC1C2 (some centres not stated)	112%	104%	96.2%	110%	104%	111%	114%	119%	108	105%	98.8	103	96.9%	105%	98.1%	98.4%	118%	115%
CCCCOC(=O)c1ccc(NC(=O)CCl)cc1	-30.8% (active)	19.5%	42.2%	101%	-53% (active)	105%	-49.5% (active)	-83.5% (active)	79.9	65.2%	47.2	47.5	75.9%	25.8%	22.8%	4.07% (active)	101%	84.7%

SMILES	growth (SR leukemia)	growth (RPMI-8226 leukemia)	growth (OVCAR-8 ovarian)	growth (OVCAR-5 ovarian)	growth (OVCAR-4 ovarian)	growth (SK-OV-3 ovarian)	growth (IGROV1 ovarian)	growth (OVCAR-3 ovarian)	growth (HS 578T breast) [%]	growth (NCI/ADR-RES ovarian)	growth (T-47D breast) [%]	growth (BT-549 breast) [%]	growth (MDA-MB-435 melanoma)	growth (SW-620 colon)	growth (MCF7 breast)	growth (HCT-116 colon)	growth (HCC-2998 colon)	growth (KM12 colon)
O=c1nc(Nc2cccc(Cl)c2)oc2cc(Cl)oc(=O)c12	2.45% (active)	26.8%	62.9%	88%	89.9%	98.4%	12.4%	51.6%	62.3	89%	61.6	91.2	85.8%	74.1%	53.8%	55.1%	96.2%	81.7%
CC1(C)OC2C(CO)OC(n3ccc(=O)[nH]c3=O)C2O1 (configuration not stated)	99.7%	103%	91.8%	104%	115%	99.3%	101%	107%	91.8	105%	89.4	104	101%	96.3%	97.7%	98.2%	102%	102%
CN(C)c1ccc(O)c2c1CC1CC3C(N(C)C)C(=O)C(C(N)=O)=C(O)C3(O)C(=O)C1=C2O (configuration not stated)	24.1%	20.6%	38.3%	63.4%	57.8%	45.2%	38.4%	46.6%	48.9	66.7%	50.5	29.2	44.8%	47.8%	53.4%	34.1%	49.7%	50%
CC(C)NC(=O)OCc1c(COC(=O)NC(C)C)c(-c2ccc(Cl)cc2)n2c1CCC2	2.94% (active)	93.4%	63.3%	85.1%	48.9%	40.8%	70.3%	66%	73.6	46.5%	36.3	27	66.7%	46.6%	41.2%	49.9%	87%	100%
NC(=O)c1cc2c3ccccc3ccn2c1-c1ccccc1	-22.3% (active)	7.04% (active)	8.3% (active)	33.5%	43.2%	12.7%	20.2%	-20.6% (active)	70.3	-12% (active)	88.7	25.5	-13.5% (active)	33.7%	10.3%	-32.6% (active)	-6.31% (active)	4.03% (active)
CN(C)c1ccc2nc3ccc(=[N+](C)C)cc-3oc2c1	60.3%	45.6%	8.48% (active)	-12.3% (active)	-76% (active)	61.3%	5.34% (active)	-10.6% (active)	101	66.3%	14.4	63.2	55.1%	9.01% (active)	-30.4% (active)	6.48% (active)	43.3%	35.1%
COc1ccc2c(ccc[n+]2C)c1	115%	85.4%	94.8%	99.9%	91.9%	107%	85.3%	82.7%	80.2	106%	102	113	110%	101%	96.1%	99.8%	104%	90.6%
O=C(c1cccc(C(=O)c2ccc3c4c(cccc24)C(=O)N(c2ccccc2)C3=O)c1)c1ccc2c3c(cccc13)C(=O)N(c1ccccc1)C2=O	57.4%	72.4%	88.8%	111%	77.4%	102%	104%	98.8%	97.6	96.9%	76.3	104	107%	104%	86.8%	93.9%	114%	98.2%
Cc1c(Cl)cccc1N=C=S	108%	86.3%	95.6%	93.1%	87.4%	104%	108%	102%	109	89.3%	107	87.9	106%	114%	97.5%	95.2%	92.9%	108%
CCCC(=O)CC(=O)c1ccccc1	107%	103%	93.6%	101%	112%	-20% (active)	108%	99.4%	106	100%	96.1	101	110%	105%	97.2%	94.8%	99.1%	102%
COc1cc(CC#N)c([N+](=O)[O-])cc1OC	91.2%	109%	98.2%	111%	128%	111%	95.6%	109%	117	105%	105	105	111%	119%	102%	93.5%	108%	104%
CCCCCCCCCCCCCCCCCCSC(=N)N	-13.5% (active)	61.7%	86.9%	83.2%	76.1%	83.3%	70.5%	89.5%	100	81%	90	104	84.7%	46.3%	51.7%	66.6%	45.2%	64.5%
CC(C)N(CCCC#N)C(C)C	108%	98.2%	92.8%	96.7%	88.7%	110%	103%	108%	86.7	121%	94.2	112	103%	99.2%	83.7%	98.8%	106%	105%
CC(=O)C1C(=O)C(=O)N(c2ccc(Cl)c(Cl)c2)C1=O (configuration not stated)	91.2%	107%	101%	104%	88.5%	106%	98.6%	107%	103	97%	93.2	97.5	103%	108%	89.1%	91.3%	101%	103%
O=C1NC(=O)/C(=C\c2ccncc2)N1	92.2%	103%	103%	98.3%	98.6%	99.2%	109%	94.3%	95	103%	101	99.5	96%	99%	94.9%	89.6%	133%	86.9%
Cc1onc(-c2c(F)cccc2Cl)c1-c1ncc(-c2ccc(Br)cc2)o1	13.7%	22.6%	38.3%	70%	48%	66.1%	36.8%	43.6%	66.6	31.1%	29.6	40.7	40.8%	35.6%	20.9%	17.8%	58.6%	36.4%
CCOC(=O)C(CCC#N)(CCC#N)C(=O)OCC	103%	96.6%	104%	97.8%	96%	108%	126%	102%	95.2	105%	112	98	101%	100%	91.4%	97.3%	97.6%	106%
Cc1cc(=O)n(Nc2ccccc2)c(O)c1C#N	88.9%	99.8%	106%	105%	108%	99.6%	101%	98.6%	100	102%	92	107	108%	98.6%	98.4%	101%	112%	92.9%
